Measured values reported in PubChem BioAssay.

Biological target: Torsin-1A-interacting protein 1 (Homo sapiens) (UniProt Q5JTV8)
Experiment: compound microarray binding of lysate hLAP1 – cell lysate, small-molecule microarray, COS7 lysate, 635/667 nm fluorescence, primary screen (AID 1116)
Conditions: 635 nm fluorescence, higher = more signal

Torsin-1A-interacting protein 1 (Homo sapiens), sequence (Q5JTV8 whole entry, looked up): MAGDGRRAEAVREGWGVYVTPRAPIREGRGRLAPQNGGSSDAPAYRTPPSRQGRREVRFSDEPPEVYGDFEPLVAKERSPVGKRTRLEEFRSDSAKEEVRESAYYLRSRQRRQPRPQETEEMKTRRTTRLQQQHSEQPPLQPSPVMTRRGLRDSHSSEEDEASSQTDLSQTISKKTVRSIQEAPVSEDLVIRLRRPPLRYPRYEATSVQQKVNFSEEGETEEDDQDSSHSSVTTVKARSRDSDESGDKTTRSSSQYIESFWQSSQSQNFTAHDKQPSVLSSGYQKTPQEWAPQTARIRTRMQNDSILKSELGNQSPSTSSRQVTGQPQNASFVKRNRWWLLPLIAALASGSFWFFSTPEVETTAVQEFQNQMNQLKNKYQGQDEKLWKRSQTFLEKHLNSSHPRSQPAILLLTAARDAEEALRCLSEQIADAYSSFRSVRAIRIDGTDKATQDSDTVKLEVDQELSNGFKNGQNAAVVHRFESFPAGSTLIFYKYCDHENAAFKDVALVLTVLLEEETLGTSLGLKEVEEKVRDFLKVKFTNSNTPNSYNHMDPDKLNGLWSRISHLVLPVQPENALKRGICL

| Compound | composite z-score |
| --- | --- |
| O=C1O[C@H](c2ccccc2)[C@H](c2ccccc2)N2[C@H]1[C@@H](C(=O)NC[C@H](O)c1ccccc1)[C@]1(C(=O)Nc3ccccc31)[C@H]2c1ccccc1OCCO | 1.41 |
| [N-]=[N+]=NCc1ccccc1[C@H]1OC(c2ccc(OCCCO)cc2)=N[C@@]1(Cc1ccccc1N=[N+]=[N-])C(=O)N1CCCCC1 | 1.44 |
| O=[N+]([O-])c1ccc(C[n+]2ccc(-c3ccc(CO)cc3)cc2)o1 | 1.12 |
| O=C1OCC=C[C@H]2OC34C=CCN(CCN5CCOCC5)C(=O)[C@H]3N(CCCCCO)C(=O)[C@@H]4[C@@H]12 (stereo not given in full) | -0.607 |
| Cc1ccccc1C(O)C1C=CC2C(=O)N(C)C(=O)C2N1Nc1ccc([N+](=O)[O-])cc1[N+](=O)[O-] (stereo not given) | 1.24 |
| O=C1NC(=O)C2C1C=CC(C(O)CCc1ccccc1)N2Nc1ccccn1 (stereo not given) | 2.33 |
| O=C(O)[C@@]1(Cc2ccccc2)COC(c2ccc(OCCCO)cc2)=N1 | 0.28 |
| COC(=O)[C@@]1(Cc2ccccc2)[C@H]2c3cc(C(=O)N(C)C)n(Cc4ccccn4)c3C[C@H]2CN1C(=O)c1ccccc1 | 1.77 |
| Cc1ccccc1C(O)C1C=CC2C(=O)N(Cc3ccccc3)C(=O)C2N1n1cnnc1 (stereo not given) | 0.542 |
| CCOc1cc(C(O)C2C=CC3C(=O)NC(=O)C3N2Nc2ccccn2)ccc1O (stereo not given) | 0.229 |
| CCOC(=O)C[C@H]1[C@H](OC(=O)c2ccccc2-c2ccccc2)[C@@H](NC(=O)c2ccccc2)c2cc(OCCCO)ccc2N1C(=O)Cc1ccc(OC)cc1 | 0.593 |
| COC(=O)C(CC#Cc1ccc2c(c1)[C@]1(C(=O)N2)[C@H](c2ccccc2OCCO)N2[C@H](c3ccccc3)[C@H](c3ccccc3)OC(=O)[C@H]2[C@@H]1C(=O)Nc1nc2ccccc2s1)C(=O)OC | 0.874 |
| C=CCC(OC(C)=O)[C@@H]1[C@@H](N(Cc2cccc3ccccc23)C(=O)c2ccc(C)cc2)c2cc(OCCCO)ccc2N1C(=O)c1ccc2ccccc2c1 (stereo not given in full) | 0.139 |
| O=C1NC(=O)C2C1C=CC(C(O)c1ccc3c(c1)OCO3)N2Nc1ccc(Cl)cc1Cl (stereo not given) | 1.73 |
| CCC[C@@H]1C[C@@]1(CCC)[C@@H](NC(=O)c1ccco1)c1ccc(Cl)cc1 | -0.678 |
| CC(C)NC(=O)[C@@]1(Cc2ccccc2I)c2ccccc2C(=O)N(Cc2ccccc2C(F)(F)F)[C@H]1c1ccc(CO)cc1 | 0.506 |
| CCOC(=O)C[C@H]1[C@H](OC(=O)c2ccc(C(=O)c3ccccc3)cc2)[C@@H](NC(=O)C2CCCCC2)c2cc(OCCCO)ccc2N1C(=O)Cc1ccc(OC)cc1 | 0.602 |
| COc1ccc([Si](C)(C)[C@@H]2[C@@H](CC(=O)N3Cc4ccccc4C[C@H]3CO)O[C@]3(C(=O)N(Cc4cccc(N5CCCCC5=O)c4)c4ccccc43)[C@H]2C)cc1 | 1.11 |

| Compound | composite z-score |
| --- | --- |
| COCC(=C=CC[C@@H](O)c1ccccc1OCCO)C[C@@H](O)c1ccccn1 | -0.246 |
| COCCCNC(=O)[C@]1(CCS(=O)(=O)c2ccccc2)N=C(c2ccc(OCCCO)cc2)O[C@@H]1c1ccccc1 | 1.8 |
| COc1cccc(C[C@H]2C[C@@H](CO[Si](C(C)C)(C(C)C)C(C)C)N3C(=O)[C@]4(C(C)=O)O[C@]23[C@H]2C(=O)N(C)C(=O)[C@H]24)c1 | 0.102 |
| CCCCC(=C=CC[C@H](O)c1cccc(OCCO)c1)C[C@H](O)COCc1ccccc1 | -0.432 |
| CC(C)CNC(=O)[C@@]1(C)c2ccccc2C(=O)N(Cc2ccccc2)[C@H]1c1ccc(CO)cc1 | 0.055 |
| O=C1N(Cc2ccccc2)c2ccccc2[C@H]2OC(c3ccc(OCCCO)cc3)=N[C@@]12CCS(=O)(=O)c1ccccc1 | 0.557 |
| COc1ccc([Si](C)(C)[C@H]2[C@H](CCn3cc(CCO)nn3)O[C@@]3(C(=O)N(Cc4cccc(N5C(=O)c6cccc7cccc5c67)c4)c4ccccc43)[C@@H]2C)cc1 | 1.46 |
| COCCOC(=O)N1C(=O)[C@@]2(c3cc(C#CCC(C(=O)OC)C(=O)OC)ccc31)[C@H](c1ccc(OCCO)cc1)N1[C@H](c3ccccc3)[C@H](c3ccccc3)OC(=O)[C@H]1[C@@H]2C(N)=O | -0.189 |
| [N-]=[N+]=NCc1ccccc1C[C@]1(C(=O)NCCN2CCOCC2)COC(c2ccc(OCCCO)cc2)=N1 | 0.555 |
| O=C(NCc1ccccc1)[C@]1(Cc2ccccc2)N=C(c2ccc(OCCCO)cc2)O[C@@H]1c1ccccc1 | 0.652 |
| CN(C)C(=O)[C@]1(Cc2ccccc2N=[N+]=[N-])N=C(c2ccc(OCCCO)cc2)O[C@@H]1c1ccccc1CN=[N+]=[N-] | 0.939 |
| C=C[C@@H](O)[C@H]1CC(c2ccccc2)=NO1 | 0.0222 |
| C=CC[C@]1(C(=O)N(C)C)N=C(c2ccc(OCCCO)cc2)O[C@H]1c1ccccc1 | 0.765 |
| O=C(Nc1cc(Br)ccc1C(=O)NCc1cccc(O)c1)c1ccccc1 | 0.888 |
| CC(C)N1C(=O)c2ccccc2[C@](C)(C(=O)O)[C@@H]1c1ccc(CO)cc1 | 0.274 |
| COCC(=C=CC[C@@H](O)c1ccccc1OCCO)C[C@@H](O)COCc1ccccc1 | 2.56 |
| C=C(C)[C@@H]1CC=C(C(O)C2C=CC3C(=O)N(C4CCCCC4)C(=O)C3N2Nc2ccc(OC)cc2)CC1 (stereo not given in full) | 0.477 |
